What follows are sequences tested against T1, GST-Dm-Relish (Drosophila melanogaster, UniProt Q94527 99-473) (assay: protein-binding microarray (PBM); PBM: ~300 nM protein, 6 mM HEPES pH 7.8, 80 mM KCl, 0.5 mM EDTA, 0.5 mM EGTA, 6% glycerol, 35 ng/ul poly-dIdC, 1% milk, 1 h, room temperature; Ap Aiptasia and Nv Nematostella (sea anemones) / Co Capsaspora / Aq Amphimedon (sponge) / Dm Drosophila / Hu human; RHD is the Rel homology domain; high values mean tight binding). Details: dsDNA, one strand shown.
T1 sequence: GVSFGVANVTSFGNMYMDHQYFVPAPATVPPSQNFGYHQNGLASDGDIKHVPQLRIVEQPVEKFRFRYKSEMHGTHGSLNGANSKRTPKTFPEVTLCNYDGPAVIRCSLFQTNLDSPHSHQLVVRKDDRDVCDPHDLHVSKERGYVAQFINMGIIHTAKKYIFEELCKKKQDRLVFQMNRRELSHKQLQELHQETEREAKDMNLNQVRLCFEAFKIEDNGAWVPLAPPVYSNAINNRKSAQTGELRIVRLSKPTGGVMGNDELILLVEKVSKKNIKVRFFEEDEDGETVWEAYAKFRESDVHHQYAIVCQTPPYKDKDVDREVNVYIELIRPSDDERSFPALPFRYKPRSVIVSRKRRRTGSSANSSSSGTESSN

Sequence | binding signal [z-score]
CCGATTAACATCAGGAAAACACATGATGTTAATCGGGTCTTGATTCGCTTGACGCTGCTG | 2.56
CCGATTAACATCAAAAATTCCATTGATGTTAATCGGGTCTTGATTCGCTTGACGCTGCTG | 1.66
CCGATTAACATCAGGAAATAACATGATGTTAATCGGGTCTTGATTCGCTTGACGCTGCTG | 2.04
CCGATTAACATCAAATATTTTCCTGATGTTAATCGGGTCTTGATTCGCTTGACGCTGCTG | 1.09
CCGATTAACATCAGGAAAATCACTGATGTTAATCGGGTCTTGATTCGCTTGACGCTGCTG | 3.47
CCGATTAACATCACGGAATTCACTGATGTTAATCGGGTCTTGATTCGCTTGACGCTGCTG | 2.4
CCGATTAACATCACAACGGAATGTGATGTTAATCGGGTCTTGATTCGCTTGACGCTGCTG | 1.37
CCGATTAACATCACGTACATTCCTGATGTTAATCGGGTCTTGATTCGCTTGACGCTGCTG | 1.63
CCGATTAACATCAGGAAATCACATGATGTTAATCGGGTCTTGATTCGCTTGACGCTGCTG | 7.1
CCGATTAACATCAGGAATTCACATGATGTTAATCGGGTCTTGATTCGCTTGACGCTGCTG | 5.7
CCGATTAACATCAGGAATTACACTGATGTTAATCGGGTCTTGATTCGCTTGACGCTGCTG | 3.55
CCGATTAACATCACCGAATTTGGTGATGTTAATCGGGTCTTGATTCGCTTGACGCTGCTG | 1.44
CCGATTAACATCACGTTTTTTCCTGATGTTAATCGGGTCTTGATTCGCTTGACGCTGCTG | 1.57
CCGATTAACATCAAGTAGTTTCCTGATGTTAATCGGGTCTTGATTCGCTTGACGCTGCTG | 2.37
